Assay outcomes: PubChem BioAssay, National Center for Advancing Translational Sciences (NCATS)
Rows were chosen to be rich in hits. Some 0.97% of all compounds tested hit in one or more screens of this group.
MmCpn inh – blocks the Methanococcus maripaludis chaperonin Mm-Cpn; purified Mm-Cpn ATPase, ADP Transcreener TR-FRET; Potency, µM (highest dose often 76.9 µM), for the others: at the highest dose activity, negative = inhibition, hits mostly inhibitors; 0.031% of 330,000 active; also: potency is read from the fitted curve at half-maximal effect; % is scaled to controls: 0 for no effect and ±100 for the full control effect; nearly all actives have a fitted effect of over 80% in size
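Purified archaeal chaperonin (25 nM final) was preincubated with compound for 10 min at 37°C, then ATP (10 uM final) was added for 30 min at 37°C in Tris pH 7.4/KCl/MgCl2/DTT buffer. ADP was quantified by HTRF Transcreener TR-FRET.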
Epigenetic derep – regulators of epigenetic silencing causing reporter derepression in mouse cells; AID 1865; murine LDR cells, GFP reporter derepression, 30 h; 0.2% of 280,000 active; Potency, µM (titrated, usually from 53.9 µM), for inactives: at the top dose GFP activation, usual class: activators; also: potency is read from the fitted curve at half-maximal effect; % of control where 0% means no effect; nearly all actives have a fitted effect of over 60% in size
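GFP-positive cell count by laser-scanning cytometry (objects 20–120 um) after 30 h, 37 C compound exposure of murine LDR cells; reporter is CMV-GFP integrated at a silenced locus, inducible by HDAC or DNMT inhibitors.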
CCT modulator – changes cytosolic chaperonin activity; 0.3% of 360,000 active; activity change, % (no concentration beside the values), hits read low; purified chaperonin ATPase assay, HTRF ADP detection, 30 min; in the data active = activity change below about -30%; also: % is scaled to controls: 0 for no effect and ±100 for the full control effect
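Enzyme 40 or 20 nM (batch-dependent) in Tris pH 7.4/KCl/MgCl2/DTT; cpd 76 uM single point; ATP 10 uM; 30 min 37 °C; Transcreener ADP HTRF detection, 30 min RT; ratio 665/615.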
uPA generation – inhibitors of cell surface uPA generation; cell surface uPA generation assay, qHTS; Potency, µM (series often up to 38.3 µM), for the others: at the highest dose activity change, negative = inhibition, actives largely listed as inhibitors; 0.31% of 330,000 active; AID 540303; active = well fitted inhibition curve with a large enough effect; inconclusive = small, poorly fitted or top-dose-only effect; inactive = no such curve, though single readings can be large or run the other way; tested in mouse RAW 264.7 cells; also: potency is read from the fitted curve at half-maximal effect; % is scaled to controls: 0 for no effect and ±100 for the full control effect; nearly all actives have a fitted effect of over 55% in size
MBNL1-CUG inh – MBNL1-poly(CUG) RNA binding inhibition; Q9NR56; Potency, µM (top dose mostly 57.5 µM), for inactives: at the highest dose activity change, negative = inhibition, actives largely listed as inhibitors; TR-FRET MBNL1-His/biotin-(CUG)12 binding, 665/545 ratio; 0.036% of 280,000 active; active = well fitted inhibition curve with a large enough effect in the signal ratio, with a control signal flat, not every such curve was filed as active; inconclusive = small, poorly fitted or top-dose-only effect, or effect the other way, or a change in a side signal; inactive = no such curve, though single readings can be large or run the other way; the % refers to the signal ratio; also: potency is read from the fitted curve at half-maximal effect; % is scaled to controls: 0 for no effect and ±100 for the full control effect
Target sequence (Q9NR56 whole entry, looked up): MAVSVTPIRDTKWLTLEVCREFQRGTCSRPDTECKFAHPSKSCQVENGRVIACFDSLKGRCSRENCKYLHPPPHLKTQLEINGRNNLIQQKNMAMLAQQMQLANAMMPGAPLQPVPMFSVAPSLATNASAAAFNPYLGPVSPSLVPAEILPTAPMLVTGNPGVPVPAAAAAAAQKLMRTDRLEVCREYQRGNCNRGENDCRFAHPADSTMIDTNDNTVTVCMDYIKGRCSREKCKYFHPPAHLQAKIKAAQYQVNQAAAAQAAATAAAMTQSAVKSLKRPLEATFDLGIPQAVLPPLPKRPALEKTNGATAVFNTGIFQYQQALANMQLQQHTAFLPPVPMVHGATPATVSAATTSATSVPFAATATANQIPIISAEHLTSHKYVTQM
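TR-FRET readout: Ex 340 nm, 665/545 nm emission ratio, normalized to buffer-only (basal) and MBNL1-(CUG)12 controls. Complex of MBNL1-His with Biotin-(CUG)12, compounds 92 nM–58 uM, incubated 60 min at room temperature.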
Akt phos inh – inhibitors of Akt phosphorylation | AID 651550 | activity change, % for hits at 50 µM | 0.32% of 360,000 active | Neuro2A IGF-stimulated pAkt S473 HTRF, 20 min; active compounds read low; in the data active = activity change below about -80%; inconclusive = mostly about -51% to -80%; also: % is scaled to controls: 0 for no effect and ±100 for the full control effect
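Neuro2A cells (4,500/well, DMEM with 0.5% FBS) were treated with compound at a single 50 µM final concentration, stimulated with 6 nM IGF for 20 min at 37 °C, and lysed. Phospho-Akt Ser473 was read by HTRF as 665/615 ratio ×10^4.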
Parental c127i – changes parental c127i cell counts in epigenetic modulator counter-screen. AID 493065. Potency, µM, for the others: at the highest dose fluorescent cell count, hits mostly activators. mouse c127i parental cells, fluorescent cell count, 30 h. 20% of 60 active. shares compounds with Epigenetic derep
HCC4017 tox – HCC4017 cytotoxicity of epigenetic modulator hits; shares compounds with Epigenetic derep; HCC4017 NSCLC viability, CellTiter-Glo ATP luminescence, 72 h; Potency, µM (highest dose often 46.1 µM), without a hit: top-dose activity change, negative = cytotoxicity, hits mostly cytotoxic; 30% of 45 active
H358 viab – H358 cytotoxicity of epigenetic modulator hits; shares compounds with Epigenetic derep; 30% of 45 active; H358 NSCLC viability, ATP luminescence, 72 h; Potency, µM (doses to about 46.1 µM), inactives show at the top dose activity change, negative = viability loss, hits mostly cytotoxic
The depositor's hits bear a star; i = inactive; ? = inconclusive; · = no result given. Unless noted, calls follow the shape of the dose curve; as a rule, active = well fitted curve in the direction sought with a large enough effect; inconclusive = small, poorly fitted or top-dose-only effect, or another doubt; inactive = no such curve, though single readings can be large; an effect the other way counts as inactive or inconclusive.

SMILES	MmCpn inh	Epigenetic derep	CCT modulator	uPA generation	MBNL1-CUG inh	Akt phos inh	Parental c127i	others
N#Cc1sc2nc(-c3ccccc3)cc(C(F)(F)F)c2c1N	-2.7%	?	1.5	-1.0%	-0.3%	i	15.8µM*
C=CCNC(=O)c1cc2c(=O)n3ccccc3nc2s1	-2.7%	·	-0.6	?	?	i	·
O=C(CNC(=O)c1cccs1)N/N=C/c1cccc(Cl)c1	-6.0%	·	-0.2	-26.6%	?	i	·
C(=N\Nc1nc2ccccc2[nH]1)/c1ccc2c(c1)OCCO2	-3.5%	-0.2%	-1.6	?	·	i	·
CCC(=O)OCc1cnc(C)c2oc(=O)c(C(=O)Nc3ccccc3C(F)(F)F)cc12	·	0.4%	·	·	·	·	·
CCc1nnc(NC(=O)c2cccc(C(=O)Nc3nnc(CC)s3)n2)s1	-0.5%	2.51µM*	-1.2	-0.8%	-7.3%	i	6.0%	HCC4017 tox=0.499µM*;H358 viab=0.56µM*
COc1ccc2c(=O)cc(-c3ccc(O)cc3)oc2c1	·	0.0%	·	·	·	·	·
NC(=O)C1CCN(c2nc(-c3cccc4ccccc34)cs2)CC1	-4.5%	·	·	·	·	·	·
CC(=O)NC1C(=O)N(CCN2CCOCC2)c2ccc(C)cc21 (stereo not given)	-9.7%	·	-0.6	-6.7%	?	i	·
COc1ccccc1N1CCN(S(=O)(=O)CCNC(=O)Cc2ccc(Cl)cc2)CC1	·	-0.6%	·	·	·	·	·
Cc1ccc(C(=O)NC(=O)OCCn2c(C)cnc2[N+](=O)[O-])cc1	-0.5%	-1.1%	-2.1	1.4%	?	i	·
Cc1ccc(-n2nnc(-c3nccn3C)n2)cc1	·	0.8%	-0.4	3.16µM*	-2.1%	i	·
Cc1[nH]c2ccccc2c1C(=O)CCl	0.2%	0.2%	-0.2	8.91µM*	-8.5%	i	·
C[C@@H](C(=O)Nc1ccc2ccccc2c1)[C@H]1C[C@]1(C)[C@H](NS(=O)(=O)c1ccc2ccccc2c1)c1ccccc1	·	-0.9%	·	·	·	·	·
O=C1C=C(Nc2ccc(Cl)cc2)C(=O)N1c1ccc(Cl)cc1	1.2%	10µM*	1.7	-13.9%	·	i	?	HCC4017 tox=-3.0%;H358 viab=13.6%
CC(=O)N[C@@H](CSC(=O)[C@]1([C@@H](O)C(C)C)NC(=O)[C@H](C)[C@@H]1O)C(=O)O	·	?	·	·	·	·	25.1µM*
COc1cc(C(=O)Nc2cccc(-c3nc4ncccc4o3)c2C)cc(OC)c1OC	0.7%	-0.2%	3.1	3.0%	3.9%	?	·
O=C(NC1CCC(NC(=O)C2CCCO2)CC1)C1CCCO1 (stereo not given)	1.1%	-1.0%	·	·	-5.4%	·	·
CCN1C(=O)[C@H]2[C@@H](c3ccc(-c4cccc(Cl)c4)cc3)N[C@@](Cc3ccccc3)(C(=O)OC)[C@H]2C1=O	-7.1%	·	-3.4	?	·	i	·
CC(C)C(=O)N1CCN(c2ccc(NC(=O)c3ccc([N+](=O)[O-])o3)cc2Cl)CC1	-3.1%	?	-5.3	-13.2%	?	i	?
CCC1CN(C(=O)Nc2ccc(Br)cc2F)c2ccccc2S1 (stereo not given)	·	0.0%	·	·	·	·	·
Cc1ccc(N(CC(=O)NC(C)(C)C)C(=O)CS(=O)CC(=O)Nc2ccc(F)cc2)cc1 (stereo not given)	3.6%	1.1%	-0.3	2.5%	-15.9%	i	·
COc1ccc2c(C)cc(SCC(=O)N(C)C3CCS(=O)(=O)C3)nc2c1 (stereo not given)	0.3%	10µM*	-2.2	-2.3%	-4.8%	i	?	HCC4017 tox=-14.4%;H358 viab=-8.4%
Cc1cccc(/C=N/Nc2ccc3ccccc3n2)c1	-6.7%	0.9%	-0.6	8.91µM*	2.2%	i	·
O=C(O)CCCCCN1C(=O)/C(=C\c2ccc(-c3ccc(Cl)cc3)o2)SC1=S	-0.2%	3.55µM*	-0.7	0.4%	3.9%	i	7.94µM*
SMILES	MmCpn inh	Epigenetic derep	CCT modulator	uPA generation	MBNL1-CUG inh	Akt phos inh	Parental c127i	others
CSc1nsc(/C=C/Nc2cccc(Cl)c2)c1C#N	·	7.08µM*	0.8	7.3%	45.8%	i	10µM*	HCC4017 tox=-18.7%;H358 viab=-14.3%
CC(=O)c1cccc(Nc2c3c(nc4ccccc24)CCC3)c1	-0.1%	·	-2.8	0.794µM*	-5.7%	i	·
CC(=NC1CCCC1)c1c(C)[nH]n(-c2nc3ccccc3s2)c1=O	1.0%	-1.0%	-0.6	-7.4%	-13.2%	-115.8%*	·
O=C1N(Cc2cccnc2)C[C@@H]2C[C@@H](c3cccc(OCc4ccccc4)c3)N3CCC[C@@]123	-6.9%	-0.1%	3.4	2.8%	5.4%	i	·
Cc1ccc(C(=O)NNC(=O)c2cccc(S(=O)(=O)N3CCN(c4ccccc4)CC3)c2)cc1	-1.0%	-0.3%	-48.0*	0.6%	·	i	·
CCOC(=O)c1sc(Nc2nc(OC)cc(OC)n2)nc1C	0.4%	1.2%	-4.5	-4.8%	0.1%	i	·
CCCC(=O)N1CCN(c2ccc(NC(=O)c3ccc([N+](=O)[O-])o3)cc2Cl)CC1	0.0%	?	-0.1	-11.5%	·	i	4.0%	HCC4017 tox=1.77µM*;H358 viab=2.5µM*
COc1ccc(OC)c(Nc2nc3nonc3nc2N2CCCC(C)C2)c1 (stereo not given)	?	?	-1.1	6.0%	·	i	14.1µM*
C(=N\Nc1nc(-c2ccccn2)nc2ccccc12)/c1ccccc1	0.6%	10µM*	·	·	·	i	5.0%	HCC4017 tox=0.397µM*;H358 viab=?
CN(C)S(=O)(=O)c1ccc2c(c1)/C(=C/c1cc3c([nH]1)CCCC3)C(=O)N2	-4.2%	7.94µM*	-1.3	?	·	i	3.16µM*
CCC(C)NC(=O)C1CC(=O)N(CCc2ccc(F)cc2)C1 (stereo not given)	0.5%	·	2.0	-4.2%	-13.1%	i	·
CCCCCCc1cc2cc(C(=O)OCC)c(=O)oc2cc1O	-15.1%	-0.3%	-3.3	2.1%	·	i	·
CCN(CC)S(=O)(=O)c1cccc(NC(=O)c2cccc(S(=O)(=O)N3CCCC3)c2)c1	-1.4%	·	-55.5*	-5.4%	·	i	·
